Data: PubChem BioAssay (NCATS)
Where “and” joins values, the source holds several entries; their conditions need not be identical. Equal entries are not always repeated. Values without a mark were called inactive. Records with an inconclusive call do not appear. Where a call stands in place of a potency, no number is given. Calls of active or inactive are those of the source. Unless noted, the call rests on the fitted dose curve; in most records, active means well fitted curve in the direction sought with a large enough effect; inconclusive means small, poorly fitted or top-dose-only effect, or another doubt; inactive means no such curve, though single readings can be large; an effect the other way counts as inactive or inconclusive.

Assays:
[1] = Cell Viability - HepG2 (AID 433; calls by dose curve;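 further: potency means the concentration at half of the fitted maximal effect; cells exposed to compound for 40 hours; potency for ATP loss meaning cytotoxicity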); details: qHTS
Method in brief: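 Read-out is luciferase-based quantitation of cellular ATP as a measure of viable HepG2 cells after 40 h treatment at 37 °C. Signal decrease is scaled between DMSO-only and 100 uM tamoxifen controls, with AC50 fitted by the Hill equation.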

[2] = Cell Viability - MRC5 (AID 434; calls by dose curve;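 further: potency means the concentration at half of the fitted maximal effect; cells exposed to compound for 40 hours at 37 °C; potency reflects cytotoxicity seen as loss of intracellular ATP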); details: MRC5 lung fibroblast viability, qHTS
Method in brief: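 AC50 values come from Hill-equation fits of intracellular ATP loss, measured by CellTiter-Glo luminescence. Normal lung fibroblasts (MRC5) had 40 hr compound treatment at 37 C, normalized between DMSO and 100 uM tamoxifen.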

[3] = Cell Viability - HUV-EC-C (AID 542);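 further: cells exposed to compound for 40 hours; nearly all actives have a fitted effect of over 35% in size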
Method in brief: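 Cells were seeded at 1000 per well and incubated 5 hr at 37 °C before compound addition. After 40 hr at 37 °C, CellTiter-Glo reagent was added for 20 min and luminescence read. AC50 values came from Hill-equation modelling.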

[4] = Cellular Toxicity (caspase-3) Mesangial (AID 660);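 further: combined caspase 3 and 7 activity read by Caspase-Glo luminescence; cells exposed to compound for 16 h before the caspase read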
Method in brief: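 Seed cells derived from normal human renal glomeruli, incubate 5 h, add compounds across concentrations and incubate 16 h at 37 °C. Caspase 3/7 activation is then quantified by luciferase light, with AC50 derived by Hill modeling.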

[5] = Cell Viability - LYMP2-001 (AID 921);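 further: series mostly up to about 92 µM; cells exposed to compound for 24 h at 37 °C; nearly all actives have a fitted effect of over 70% in size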
Method in brief: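 Steps: seed 2500 lymphoblastoid cells/well; 5 hr, 37 C; add compound; 24 hr, 37 C; CellTiter-Glo reagent, 30 min room temperature; read luminescence. Concentration-response modeled by Hill equation for AC50.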

[6] = Cell Viability - LYMP2-011 (AID 969); further: nearly all actives have a fitted effect of over 60% in size
Method in brief: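 In this qHTS cytotoxicity format, compounds are tested across concentrations on human lymphoblastoid cells in complete medium for 24 hours at 37 C. Viability is taken as cellular ATP measured by luciferase luminescence.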

[7] = Cell Viability - LYMP2-013 (AID 970);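 further: series mostly up to about 92 µM; cells exposed to compound for 24 h at 37 °C; nearly all actives have a fitted effect of over 55% in size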
Method in brief: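 Cytotoxicity is scored as a concentration-dependent drop in intracellular ATP in human lymphoblastoid cells after 24 hr compound exposure at 37 C. ATP is quantified by luciferase luminescence, and AC50 values come from Hill-equation modeling.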

[8] = Cell Viability - LYMP2-021 (AID 974);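 further: compound exposure lasts 24 hours at 37 °C; nearly all actives have a fitted effect of over 55% in size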
Method in brief: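 Loss of cellular ATP, measured with a luciferase-based CellTiter-Glo readout, serves as the toxicity signal in human lymphoblastoid cells treated for 24 hours at 37 C. Potency is reported as AC50 from a standard Hill model.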

[9] = Cell Viability - LYMP2-006 (AID 978); further: series mostly up to about 92 µM; nearly all actives have a fitted effect of over 60% in size
Method in brief: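 Cells are seeded at 2500 per well and rested 5 hr at 37 C. Compounds are added across a concentration series for 24 hr at 37 C, after which ATP is quantified by luciferase luminescence.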

[10] = Cell Viability - LYMP2-010 (AID 981); further: nearly all actives have a fitted effect of over 55% in size
Method in brief: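 Steps: seed 2500 LYMP2-010 cells per well; incubate 5 hr at 37 C; add compound; incubate 24 hr at 37 C; add CellTiter-Glo, wait 30 min at room temperature; read luminescence. Concentration-response fitted to Hill equation for AC50.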

[11] = Cell Viability - LYMP2-020 (AID 986);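 further: series mostly up to about 92 µM; cells exposed to compound for 24 h at 37 °C; nearly all actives have a fitted effect of over 55% in size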
Method in brief: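 Seed 2500 cells per well and incubate 5 hr at 37 C. Add compounds at a concentration series and incubate 24 hr at 37 C. Add CellTiter-Glo, wait 30 min at RT, read luminescence, and fit a Hill curve for AC50.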

[12] = Cell Viability - LYMP2-024 (AID 988); further: nearly all actives have a fitted effect of over 60% in size
Method in brief: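 qHTS cytotoxicity, human lymphoblastoid line, complete medium; 24 h cpd treatment, 37 C; CellTiter-Glo ATP luminescence readout; tetraoctylammonium bromide positive control; AC50 via Hill fit.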

[13] = Cell Viability - LYMP1-002 - Assay at 24 hr (AID 993)
Method in brief: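 Acute toxicity is measured as concentration-dependent loss of cellular ATP in a human lymphoblastoid line (Coriell LYMP1-002) after 24 h treatment in complete medium. ATP is quantified by luciferase luminescence and AC50 derived by Hill modelling.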

[14] = qHTS assay for small molecule activators of the p53 signaling pathway (AID 651743; active means well fitted activation curve with a large enough effect in the signal ratio, not every such curve was filed as active; the % refers to the signal ratio; further: series mostly up to about 92 µM); details: HCT-116 p53RE-bla, beta-lactamase FRET ratio, 16 h; activation: active compounds read high
Method in brief: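 After 16 hours compound treatment at 37 C, HCT-116 cells stably expressing p53RE-driven beta-lactamase were loaded with LiveBLAzer B/G FRET substrate for 2 hours at room temperature. Fluorescence intensity served as the p53 activation read-out.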

[15] = target: Nuclear receptor ROR-gamma (Homo sapiens) (UniProt P51449); test: qHTS assay for small molecule antagonists of the retinoid-related orphan receptor gamma (ROR-gamma) signaling pathway (AID 651802);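 further: CHO cells with doxycycline-induced ROR-gamma expression; series mostly up to about 92 µM; nearly all actives have a fitted effect of over 60% in size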
Chain of Nuclear receptor ROR-gamma (Homo sapiens) (P51449 whole entry, looked up): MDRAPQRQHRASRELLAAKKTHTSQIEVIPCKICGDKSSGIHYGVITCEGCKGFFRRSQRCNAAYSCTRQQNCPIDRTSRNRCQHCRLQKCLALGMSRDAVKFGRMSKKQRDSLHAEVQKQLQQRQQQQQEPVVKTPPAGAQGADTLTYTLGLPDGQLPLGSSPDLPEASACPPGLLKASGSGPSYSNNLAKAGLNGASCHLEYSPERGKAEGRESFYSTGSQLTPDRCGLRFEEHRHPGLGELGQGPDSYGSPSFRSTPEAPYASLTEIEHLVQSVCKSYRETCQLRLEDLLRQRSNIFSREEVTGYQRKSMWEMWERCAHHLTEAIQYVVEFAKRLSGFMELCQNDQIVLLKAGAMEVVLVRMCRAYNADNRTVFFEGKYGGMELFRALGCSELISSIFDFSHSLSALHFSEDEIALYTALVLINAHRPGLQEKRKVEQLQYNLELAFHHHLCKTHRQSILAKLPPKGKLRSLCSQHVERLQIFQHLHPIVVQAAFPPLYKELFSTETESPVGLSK
Method in brief: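 Steps: cells dispensed; compound or DMSO transferred by pin tool; doxycycline added to induce the ROR response element-driven luciferase; plates held 16hr at 37C; ONE-Glo added and luminescence measured.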

[16] = qHTS assay for small molecule antagonists of the retinoid-related orphan receptor gamma (ROR-gamma) signaling pathway - cell viability counter screen (AID 720652; active means well fitted curve in the direction sought with a large enough effect in the repeat runs; an effect the other way counts as inactive or inconclusive;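 further: CHO reporter cells with doxycycline-induced ROR-gamma expression; series mostly up to about 92 µM; compound exposure lasted 16 hr before ATP read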)
Method in brief: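 Steps: seed CHO cells bearing TET-inducible ROR and ROR response element-luciferase; rest 5 hr at 37 C; add compound, then doxycycline; incubate 16 hr; add CellTiter-Glo and read luminescence as ATP-based viability.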

[17] = qHTS assay for cell viability of the p53RE-bla HCT-116 cell line (AID 743292); further: nearly all actives have a fitted effect of over 55% in size
Method in brief: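 ATP-based luminescence, 16 h compound exposure at 37 C, p53RE-bla HCT-116 cells at 4,000/well.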

[18] = qHTS assay for small molecule activators of the human pregnane X receptor (PXR) signaling pathway (AID 720659; call rule not given here)
[19] = MultiTox-Fluor Cytotoxicity Assay - LYMP1-002 - Dead Cells (AID 960); further: nearly all actives have a fitted effect of over 60% in size; further: potency means the concentration at half of the fitted maximal effect
Method in brief: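 Cells were plated, rested 5 hr, then treated with compound dilution series for 16 hr at 37 C. After adding substrate reagent and 60 min at room temperature, dead-cell protease fluorescence gave concentration-response curves fitted by the Hill equation.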

Row | SMILES | Potency [1] [µM] | Potency [2] [µM] | Potency [3] | outcome [4] | Potency [5] | Potency [6] | Potency [7] | Potency [8] | Potency [9] | Potency [10] | Potency [11] | Potency [12] | Potency [13] | activation [14] | Potency [15] | Potency [16] | Potency [17] | outcome [18] | Potency [19]
1 | Nc1ccc2ccccc2c1 | > 92 | > 92 | inactive | inactive | inactive | inactive | inactive | inactive | inactive | inactive | inactive | inactive | inactive | 0.265% | inactive | inactive | inactive | inactive | 
2 | CCOC(=O)CBr | > 92 | > 92 | inactive | inactive | inactive | inactive | inactive | inactive | inactive | inactive | inactive | inactive | inactive | -2.17% | inactive | inactive | inactive | inactive | inactive
3 | C=CC(=O)OC | > 92 | > 92 | inactive |  | inactive | inactive | inactive | inactive |  | inactive | inactive | inactive | inactive | -0.53% | inactive | inactive | inactive | inactive | inactive
4 | CC12CC1(C)C(=O)N(c1cc(Cl)cc(Cl)c1)C2=O (stereo unspecified) | > 92 | > 92 | inactive | inactive |  | inactive | inactive | inactive | inactive |  |  | inactive | inactive | 3.14% | inactive |  | inactive |  | inactive
5 | Cc1ccc(OP(=O)(Oc2ccc(C)cc2)Oc2ccc(C)cc2)cc1 | > 92 | > 92 | inactive | inactive | inactive | inactive | inactive | inactive | inactive | inactive | inactive | inactive | inactive | 0.798% and -5.64% |  |  | inactive |  | 25.1 µM (active)
6 | O=C(Cl)OCc1ccccc1 | > 92 | > 92 | inactive | inactive | inactive | inactive |  |  | inactive | inactive | inactive | inactive | inactive | -2.98% | inactive | inactive | inactive | inactive | inactive
7 | CCOP(=O)(OCC)OCC |  | > 92 | inactive | inactive | inactive | inactive | inactive | inactive | inactive |  | inactive |  | inactive | 2.61% and -1.3% | inactive | inactive | inactive | inactive | inactive
8 | Oc1ccc(Cl)c(Cl)c1Cl | > 92 | > 92 | inactive | inactive | inactive | inactive | inactive | inactive |  | inactive | inactive |  | inactive | -0.769% |  | inactive |  | inactive | inactive
9 | S=C1NCCN1 | > 92 | > 92 | inactive | inactive | inactive | inactive | inactive | inactive | inactive | inactive | inactive | inactive | inactive |  |  | inactive | inactive | inactive | inactive
10 | CSSC | > 92 | > 92 | inactive | inactive | inactive | inactive |  | inactive |  | inactive | inactive | inactive | inactive | -1.71% | inactive | inactive | inactive | inactive | inactive
